Source: PubChem BioAssay (NCI)
About 79,000 compounds went through this panel and 15% of them were active in at least one assay; those are over-represented in the sample as a whole. No stated cut-off is given here; in the data, active means growth inhibition above about 70%; inactive means the rest.

Key:
[1] = NCI Yeast Anticancer Drug Screen. Data for the rad50 strain (AID 155);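 further: 0% = growth of vehicle-only cultures of the same strain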; settings: S. cerevisiae rad50 strain growth inhibition; at 50.0 µM; active compounds read high
Summary of the method: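 Yeast carrying a defined DNA repair defect were exposed to test compounds, and growth was compared with vehicle-treated controls to give percent inhibition.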

[2] = NCI Yeast Anticancer Drug Screen. Data for the mec2-1 strain (AID 157); settings: S. cerevisiae mec2-1 strain, at 50.0 µM, active compounds read high
Summary of the method: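 Using mec2-1 yeast: add compound, measure growth, express inhibition versus vehicle-treated cultures.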

[3] = NCI Yeast Anticancer Drug Screen. Data for the sgs1 mgt1 strain (AID 161);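 further: 0% = growth of cultures given vehicle only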; settings: S. cerevisiae sgs1 mgt1 strain, at 50.0 µM, active compounds read high
Summary of the method: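 Yeast cells carrying a defined DNA-repair defect were exposed to test compounds. Growth inhibition was measured relative to vehicle-treated controls.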

[4] = NCI Yeast Anticancer Drug Screen. Data for the cln2 rad14 strain (AID 165);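 further: 0% = growth equal to vehicle treated cultures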; settings: S. cerevisiae cln2 rad14 strain, at 50.0 µM, active compounds read high
Summary of the method: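 Yeast strain cln2 rad14, bearing defects in cell cycle control and DNA repair, serves as the test system; values reflect growth inhibition compared with vehicle.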

[5] = NCI Yeast Anticancer Drug Screen. Data for the bub3 strain (AID 167); settings: S. cerevisiae bub3 mutant strain, at 50.0 µM, active compounds read high
Summary of the method: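 Compounds were applied to a genetically altered yeast strain carrying a cell-cycle control defect. Growth inhibition was scored against vehicle-treated controls.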

[6] = NCI Yeast Anticancer Drug Screen. Data for the mlh1 rad18 strain (AID 175); settings: S. cerevisiae mlh1 rad18 strain growth inhibition; at 50.0 µM; active compounds read high
Summary of the method: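 Steps: expose repair-defective yeast to compound; measure growth; express inhibition against vehicle-treated controls.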

Measured: growth inhibition

CCN(CC)CN(CC)CC
inactive: [1] 13.7% | [2] -9.2% | [3] 7.6% | [4] 21.4% | [5] 10.9% | [6] 9.25%

CN(C)c1ccc(C=C2C(=O)CC(C)(C)CC2=O)cc1
inactive: [1] 12.5% | [2] 10.2% | [3] 23.1% | [4] 16.1% | [5] 5.85% | [6] -8.4%

CC1=CC(C)(C)N=C2SC(=O)c3nc4ccccc4c(=O)n3N12
inactive: [1] 10.7% | [2] 2.35% | [3] 13.8% | [4] -11.3% | [5] 15.1% | [6] 16.6%

O=C(NC(CCS(=O)(=O)n1ccnc1)C(=O)OCc1ccccc1)OCc1ccccc1 (stereo not given)
inactive: [1] 12.7% | [2] -4.95% | [3] -18.2% | [4] 11.2% | [5] -4.7% | [6] 1.6%

CC1CC(C)OC(c2ccco2)O1 (stereo not given)
inactive: [1] 2.4% | [2] -20.6% | [3] -11.9% | [4] -37.6% | [5] -15.1% | [6] 16.2%

OCC1OC2OC(c3ccccc3)(c3ccc(OCc4ccccc4)nc3OCc3ccccc3)OC2C1O (stereo not given)
inactive: [1] 25.9% | [2] 2.6% | [3] 0.6% | [4] 14.8% | [5] -10.4% | [6] 2.8%

C=C[C@]1(C)C[C@@H](OC(=O)CO)[C@@]2(C)[C@H](C)CC[C@]3(CCC(=O)[C@H]32)[C@@H](C)[C@@H]1O
inactive: [1] -28.6% | [2] -23.3% | [3] 14.3% | [4] 30.2% | [5] -49.4% | [6] -2.15%

Cc1ccc(S(=O)(=O)OC(c2ccc(Cl)cc2Cl)C2OC(=O)c3ccccc32)cc1 (stereo not given)
inactive: [1] 23.3% | [2] -12.4% | [3] 16.9% | [4] 24.7% | [5] 15% | [6] 21.4%

C(#CC(Sc1ccccc1)=C(Sc1ccccc1)Sc1ccccc1)Sc1ccccc1
inactive: [1] 3.1% | [2] 2.15% | [3] -21.9% | [4] -32.3% | [5] 5.6% | [6] -6.25%

CCOC(=O)CSc1nnc(N)s1
inactive: [1] 21% | [2] 6.55% | [3] -6.15% | [4] 3.15% | [5] -6.75% | [6] -1.5%

O=C(Nc1ccccc1)Nc1ccc(-c2ccccc2)cc1
inactive: [1] 13.7% | [2] 14.1% | [3] 13.1% | [4] 5.7% | [5] 37.6% | [6] 3.5%

O=C1C=C(c2ccccc2)C(c2ccccc2)=C1
inactive: [1] 23.6% | [2] 2.8% | [3] -5.2% | [4] 30.1% | [5] -5.6% | [6] 11.1%

O=C1OC(=O)C2CCC12 (stereo not given)
inactive: [1] 14% | [2] -9.5% | [3] 3.5% | [4] 2.5% | [5] 12.5% | [6] 17.6%

CC(=O)c1ccc2c(ccc3ccccc32)c1O
inactive: [1] -16.5% | [2] -11.6% | [3] -3.65% | [4] -8.8% | [5] -2.45% | [6] 0.7%

CCOC(=O)c1[nH]c(C)cc1C
inactive: [1] 2.95% | [2] -15.9% | [3] -7.55% | [4] -18.2% | [5] -22.4% | [6] -0.9%

CSCC1CC(c2ccc(Cl)cc2)=NO1 (stereo not given)
inactive: [1] 27.8% | [2] 6.8% | [3] 1.05% | [4] -1.4% | [5] 0.45% | [6] 32.6%

O=C(O)CCCCCCCCCCCc1ccccc1
inactive: [1] -30.8% | [2] -16.8% | [3] -19.3% | [4] -13.2% | [5] 5.55% | [6] -38.5%

COC(=O)C(C/C=C(\C)c1ccccc1)C(C)=O (stereo not given)
inactive: [1] -13.1% | [2] -23.7% | [3] -25% | [4] 19.1% | [5] -23.1% | [6] -0.35%

O=C(O)C(F)(F)C(F)(F)C(F)(F)C(F)(F)C(=O)O
inactive: [1] -1.85% | [2] -2.95% | [3] -37.8% | [4] -28.3% | [5] -45.8% | [6] -22.8%

Nc1cnc(N)nc1
inactive: [1] -8.4% | [2] -18.8% | [3] -21.6% | [4] -24.4% | [5] 11.8% | [6] -17.2%
